Test results: PubChem BioAssay (NCI)
The panel holds about 83,000 compounds, 20% with a hit somewhere; the sample as a whole holds those more often.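 Values shown are percent growth following 48 h exposure of cells in 96-well plates to a single concentration of compound; below 10 was considered active.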 Unmarked numbers belong to inactive results. Calls of active or inactive are those of the source. *1 amine or outer side, *2 acyl side, *3 side chain or, on linkers, in order; H or OH if unused. Where a SMILES comes first, the peptide text is derived from it. Bridges are numbered along the chain shown (N, C = ends). Roman numbers before positions name the chains, in order. [ ]: non-standard residue; d: D form. The star is where a group is joined. Actinocin(1to9) = Cc1c2oc3c(C)ccc(C(=O)[*:2])c3nc-2c(C(=O)[*:1])c(N)c1=O; X5 = CCC(=O)CC1CC(C)CC(C(=O)[*:2])N1[*:1]; NMeV = CN[CH](C(=O)O)C(C)C; X4 = CCCCCCCCC(C)C(=O)*; Aib = CC(C)(N)C(=O)O; X6 = CC(CN(C)CCO)N*; Sar = CNCC(=O)O

Experiments:
Test in all cases: NCI-60 one-dose screen, 48 h (100 = growth as untreated, 0 = no growth, -100 = all killed)
Settings in all cases: 10 µM unless noted
T-47D breast = system: T-47D breast
BT-549 breast = system: BT-549 breast
MDA-MB-435 melanoma = system: MDA-MB-435 melanoma
SW-620 colon = system: SW-620 colon
MCF7 breast = system: MCF7 breast
HCC-2998 colon = system: HCC-2998 colon
KM12 colon = system: KM12 colon
HCT-116 colon = system: HCT-116 colon

SMILES	growth (T-47D breast)	growth (BT-549 breast)	growth (MDA-MB-435 melanoma)	growth (SW-620 colon)	growth (MCF7 breast)	growth (HCC-2998 colon)	growth (KM12 colon)	growth (HCT-116 colon)
Cc1ccc2cccc(OC(=O)Nc3cccc(C(F)(F)F)c3)c2n1	47.1%	108%	91.3%	58%	72.2%	87.6%	44.5%	
CC1C(c2ccccc2)OCCN1C(=S)Nc1ccc(S(=O)(=O)N2CCCCC2)cc1 (configuration not stated)	96.9%	97.6%	89.4%	87.6%	91.3%		92.1%	91.8%
Cc1onc(-c2ccccc2)c1C(=O)N/N=C/c1cc(Cl)cc(Cl)c1O	42%	33.8%	45.2%	35.3%	18.8%	17.1%	30.6%	
COC1=CC(=O)c2c(O)c3c(c(O)c2C1=O)CC(C)(O)OC3 (configuration not stated)	0.836% (active)	28.1%	-95% (active)	16.6%	-27.1% (active)	-20.5% (active)	9.83% (active)	-27.6% (active)
COc1ccc2nc3cc([N+](=O)[O-])ccc3c(NNc3ccccc3)c2c1	77.9%	67.3%	107%	86.1%	72.9%		81.7%	41.2%
COc1cc(NCc2ccc3nc(N)nc(N)c3c2C)cc(OC)c1OC (tested in a mixture with another compound)	47.1%	56.1%	33.1%	32.4%	21.3%	14.3%	14.8%	20.6%
CC(C)Nc1ccc(Nc2ccc(NC(C)C)cc2)cc1	31.9%	53.2%	51.4%	47.9%	28.9%	61.2%	29.3%	
CC(C)=C1C=C2CC[C@@H]3[C@](C)(CCC[C@@]3(C)C(=O)O)[C@H]2CC1	97.6%	126%	101%	102%	95.9%		101%	107%
C[C@@]1(CO)[C@H](O)CC[C@@]2(C)[C@H]1CC[C@H]1C[C@@H]3C[C@@]12CC[C@@]3(O)COC(=O)CN	61.8%	46.3%	55.1%	50.9%	36.9%		61.8%	33.3%
CCC(C)C(N)C(=O)NC(CC(N)=O)C(=O)NC(CC(C)C)C(=O)NC(CCCCN)C(=O)NC(C)C(=O)NC(CC(C)C)C(=O)NC(C)C(=O)NC(C)C(=O)NC(CC(C)C)C(=O)NC(C)C(=O)NC(CCCCN)C(=O)NC(CCCCN)C(=O)NC(C(=O)NC(CC(C)C)C(N)=O)C(C)CC (configuration not stated)	93.9%	134%	77.7%	103%	97.4%		90.2%	82.5%
CCCCCCCCCCCCCCCC[N+]1(C)CCCC1c1cccnc1 (configuration not stated)	45.2%	-6.27% (active)	63.9%	53.2%	41%	19.8%	41.7%	
CCOC(=O)c1cc(CC)sc1NC(=O)CC(C)=O	34.8%	27.3%	68.8%	49.7%	15.9%	69.4%	47.1%	26.5%
CCCCCCCCCCCCNCCCc1ccccc1	54.9%	85.9%	100%	46.1%	25.4%		27.2%	20.4%
[Cl-].[Rh+3].c1ccc(-c2ccnc3c2ccc2c(-c4ccccc4)ccnc23)cc1.c1ccc(-c2ccnc3c2ccc2c(-c4ccccc4)ccnc23)cc1.c1ccc(-c2ccnc3c2ccc2c(-c4ccccc4)ccnc23)cc1	50.4%	42.9%	72.5%	99.2%	63.3%		59.3%	87.3%
CC1(C)OC2C(COC(c3ccccc3)(c3ccccc3)c3ccccc3)OC(c3c[nH]c4c(N)ncnc34)C2O1 (configuration not stated)	43.2%	77.5%	62.4%	63.9%	35%	85.7%	50.3%	
NC(=Nc1nc(-c2ccccn2)cc2ccccc12)c1ccccn1	16.4%	23.3%	22.9%	11.8%	9.19% (active)		16%	5.82% (active)
Cc1c(O)ccc(SC#N)c1C	94%	104%	105%	103%	116%	96.5%	97.2%	88%

SMILES	growth (T-47D breast)	growth (BT-549 breast)	growth (MDA-MB-435 melanoma)	growth (SW-620 colon)	growth (MCF7 breast)	growth (HCC-2998 colon)	growth (KM12 colon)	growth (HCT-116 colon)
CN(C)c1ccc(/C=C/c2cc[n+](C)c(/C=C/c3ccc(N(C)C)cc3)c2)cc1	-2.17% (active)	18.9%	-48.7% (active)	9.01% (active)	-6.46% (active)	12.4%	-55.6% (active)	
COc1cccc2c1C(=O)c1c(O)c3c(c(O)c1C2=O)C[C@@](O)(C(=O)CO)C[C@@H]3OC1CC(OC(C)=O)C(OC(C)=O)C(C)O1 (some centres not stated)	-27.3% (active)	-39.7% (active)	7.04% (active)	3.7% (active)	4.45% (active)	-72% (active)	-39% (active)	
OC(CSc1ccccc1)CN1CCN(c2ccc(Cl)cc2)CC1 (configuration not stated)	95.9%	102%	105%	105%	98%	95.3%	110%	90.2%
Cn1ccc(=Nc2ccc(NC(=O)c3ccc(N=c4ccn(C)c5ccc([N+](=O)[O-])cc45)cc3)cc2)cc1	54.9%	56.1%	83.4%	70.8%	55.6%		57.8%	32.6%
S=c1[nH]c2cc(Cl)ccc2s1	90.4%	100%	98.8%	113%	95.2%	97.4%	96.5%	
O=C(Nc1cccc(C(F)(F)F)c1)Oc1ccc(Cl)c2cccnc12	22%	37.5%	28%	12.8%	61.1%	92.7%	25.4%	
CC(CSc1n[nH]c(=S)s1)c1ccccc1 (configuration not stated)	110%	112%	109%	112%	102%		113%	105%
CCCCCC[C@@H](O)C/C=C\CCCCCCCC(=O)OCCOC	94.3%	99%	110%	102%	100%		102%	89.2%
Cc1oc2c(C)c3oc(=O)cc(C)c3cc2c1CCl	53.9%	68.8%	63.4%	76.7%	49%	98.8%	90.1%	71.1%
CN1CSC(=S)N(Cc2ccccc2)C1	43.1%	80.3%	77.9%	35.4%	33.5%		40.8%	25.9%
O=C(CBr)c1ccc(OC(=O)c2ccccc2)cc1	95.7%	105%	106%	88.4%	92.5%		106%	75.6%
O=C(O)c1ccc2c(c1)C(=O)c1ccccc1C2=O	99.7%	107%	102%	97%		104%	98.9%	106%
CCCCCCCCCCCC(=O)OC(C)C(=O)NCCCC (configuration not stated)	97.9%	92.5%	112%	98.5%		80.2%	105%	94.4%
CCCCCCCCC(C)C(=O)N1CCCC1C(=O)N1C(CC(=O)CC)CC(C)CC1C(=O)NC(C)C(=O)NC(C)(C)C(=O)NC(C)(C)C(=O)NC(C(=O)NC(C)C(=O)NC(C)(C)C(=O)NC(C)(C)C(=O)NC(C)CN(C)CCO)C(C)CC (configuration not stated) (X4-P[X5]A[Aib][Aib]IA[Aib][Aib]-X6; configuration not given here)	-16.5% (active)	-80.3% (active)	-18.8% (active)	-81.4% (active)	-80.7% (active)		-75.8% (active)	
COc1ccc(C(Cn2ccnc2)Sc2ccc(Cl)c(Cl)c2)cc1 (configuration not stated)	79.3%	73.2%	84.1%	80.9%		108%	73.7%	48.5%
CCC(C)C1NC(=O)C(NC(=O)c2c3nc4c(C(=O)NC5C(=O)NC(C(C)CC)C(=O)N6CCCC6C(=O)N(C)CC(=O)N(C)C(C(C)C)C(=O)OC5C)ccc(C)c4oc-3c(C)c(=O)c2N)C(C)OC(=O)C(C(C)C)N(C)C(=O)CN(C)C(=O)C2CCCN2C1=O (configuration not stated) (I: TIP[Sar][NMeV] / II: TIP[Sar][NMeV]; ester I:1-I:C, II:1-II:C; linker I:N-II:N via Actinocin(1to9); configuration not given here)	-8.27% (active)	-41.6% (active)	-91.1% (active)	-20.8% (active)			-25.6% (active)	0.361% (active)
Cc1ccc(N2C(=O)C=CC2=O)cc1	112%	105%	117%	-11.5% (active)		94.3%	108%	101%
